# Assay outcomes: PubChem BioAssay, National Center for Advancing Translational Sciences (NCATS)
# Tau FP inhib – inhibitors of human tau fibril formation; P10636; K18 P301L tau heparin fibrillization, Alexa594 FP, 6 h; Potency, µM (titrated, usually from 57.7 µM), without a hit: at the top dose activity, negative = inhibition, hits mostly inhibitors; 280,000 tested, 0.39% active; note: potency is the fitted concentration of half-maximal effect; nearly all actives have a fitted effect of over 55% in size
# Target sequence (P10636 561-689 P618L limits assumed): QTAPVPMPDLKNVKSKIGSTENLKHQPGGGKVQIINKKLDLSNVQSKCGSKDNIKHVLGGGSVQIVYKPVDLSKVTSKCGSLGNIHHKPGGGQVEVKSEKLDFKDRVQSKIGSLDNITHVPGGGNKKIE
#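 K18 P301L tau (15 uM unlabeled/0.24 uM Alexa 594-labeled, final) + compound + heparin 20 uM final; 100 mM NaOAc pH 7; 6 hr 37 C; ThT 30 uM final added, 1 hr RT; FP ex 555/em 632 nm.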
# KDM4E inh – blocks human JMJD2E demethylase activity | Potency, µM (doses to about 57.1 µM), for inactives: top-dose activity change, negative = inhibition, usual class: inhibitors | 230,000 tested, 1.6% active | JMJD2E catalytic domain, FDH-coupled NADH fluorescence (FDH is formaldehyde dehydrogenase) | B2RXH2; active = well fitted inhibition curve with a large enough effect, not every such curve was filed as active; inconclusive = small, poorly fitted or top-dose-only effect, or another doubt; inactive = no such curve, though single readings can be large or run the other way;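 note: potency is the fitted concentration of half-maximal effect; 0% = wells with enzyme and -100% = buffer wells without enzyme; nearly all actives have a fitted effect of over 50% in size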
# NPSR antag – neuropeptide S receptor (human) antagonism, cAMP; Q6W5P4; CHO-NPSR cells, cAMP TR-FRET, antagonist mode; 220,000 tested, 1% active; Potency, µM (highest dose often 38.3 µM), inactives show top-dose activity change, negative = inhibition, most hits filed as inhibitors; AID 1461; note: potency is the fitted concentration of half-maximal effect; nearly all actives have a fitted effect of over 50% in size
# Target sequence (Q6W5P4 whole entry, looked up): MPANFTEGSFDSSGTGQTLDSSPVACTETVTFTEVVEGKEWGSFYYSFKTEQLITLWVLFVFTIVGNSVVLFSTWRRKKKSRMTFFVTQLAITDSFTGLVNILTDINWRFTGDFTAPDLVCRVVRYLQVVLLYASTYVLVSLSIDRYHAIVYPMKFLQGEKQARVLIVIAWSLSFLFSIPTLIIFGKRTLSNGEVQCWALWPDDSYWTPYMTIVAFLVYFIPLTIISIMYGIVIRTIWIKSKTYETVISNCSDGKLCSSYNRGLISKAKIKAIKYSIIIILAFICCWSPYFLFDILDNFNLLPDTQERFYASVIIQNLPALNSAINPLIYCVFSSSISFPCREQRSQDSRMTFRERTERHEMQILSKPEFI
# Tau fluor cs – counter-screen for tau fibril formation inhibitors. tau K18 P301L Alexa594 fluorescence, heparin fibrillization. 280,000 tested, 0.93% active. Potency, µM (doses to about 57.7 µM), without a hit: at the top dose activity change, negative = decrease; note: potency is the fitted concentration of half-maximal effect; nearly all actives have a fitted effect of over 55% in size
#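 Human tau K18 P301L (15 uM unlabeled, 0.24 uM Alexa 594-labeled) in 100 mM sodium acetate pH 7 with 20 uM heparin, 6 hr at 37 C. ThT 30 uM added, 1 hr ambient; Alexa 594 FP and total fluorescence read at 555/632 nm.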
# PNC inhibitor – inhibitors of perinucleolar compartment assembly; PC3M PTB-GFP, PNC prevalence imaging, 16 h; hits give low values; activity change (PNC), negative = inhibition, % at 10 µM; 140,000 tested, 3.1% active; AID 2417;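 active = readout at or below -70, meaning at least 70% loss of cells showing the perinucleolar compartment, a nuclear body marking cancer cells; inconclusive = readout between -30 and a set limit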;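 note: plate controls were DMSO wells for no effect and camptothecin positive control wells for full effect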
#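 Compounds are pinned in duplicate onto adhered PC3M cells stably expressing GFP-tagged PTB and incubated 16 h at 37 C. Cells are then fixed, nuclei stained with Hoechst, and PNC-positive cells counted.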
# Tau ThT inhib – inhibitors of human tau fibril formation, thioflavin T binding; 270,000 tested, 2.1% active; P10636; recombinant tau K18 P301L (four-repeat tau fragment), heparin-induced fibrillization, ThT fluorescence; Potency, µM (titrated, usually from 57.4 µM), for inactives: at the top dose activity, negative = inhibition, hits mostly inhibitors; note: potency is the fitted concentration of half-maximal effect; nearly all actives have a fitted effect of over 55% in size
#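 Aggregation was driven by heparin (20 uM final) acting on recombinant tau […] bearing P301L in 100 mM sodium acetate pH 7; fibrils were detected with Thioflavin T.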
# Active calls of the source: *; ? = inconclusive; . = no result given; [ ] = dose if it differs, or a comment. In the library only some 5.1% were active in any assay of this set; here they are far more common. Unless noted, calls come from the whole dose curve; as a rule, active = well fitted curve in the direction sought with a large enough effect; inconclusive = small, poorly fitted or top-dose-only effect, or another doubt; inactive = no such curve, though single readings can be large; an effect the other way counts as inactive or inconclusive. Unless noted, % is set by controls: 0 for no effect and ±100 for the full control effect.
SMILES,Tau FP inhib,KDM4E inh,NPSR antag,Tau fluor cs,PNC inhibitor,Tau ThT inhib
O=C(Nc1cc(Sc2ccccn2)cc([N+](=O)[O-])c1)c1cccc(F)c1,4%,-7%,-18%,7%,-16,4%
O=[N+]([O-])c1ccc(Sc2cccc[n+]2[O-])c2nonc12,?,57%,?,13µM*[quencher],.,5µM*
COc1cccc(/C=N/NC(=O)c2ccc3nc[nH]c3c2)c1,2%,0%,6%,-9%,.,?
Cc1c(C)n(C)c2ccc(C(=O)NCc3cccs3)cc12,19%,?,-46%,-24%,-119*,?
CCN(CC)c1nn2c(=O)c(C(=O)NCCc3cccc(C)c3)cnc2s1,4%,.,.,-8%,.,-5%
COc1cc(NC(=O)c2ccc(-n3cnc4cccnc43)cc2)cc(OC)c1,9%,.,.,?,.,-5%
CCCOc1ccc(-c2nn(-c3ccccc3)cc2/C=C2\SC(N)=NC2=O)cc1,-14%,?,4µM*,-26%,-8,8%
CCC(=O)N1CCN(c2ccc(NC(=O)c3cc4ccccc4o3)cc2)CC1,2%,-5%,-11%[46.1 µM],?,2,2.8µM*
Cc1ccc(N2C(=O)C(Cl)=C(N3CCOCC3)C2=O)cc1Cl,22µM*,0%,-6%,?,28,14µM*
Cc1ccc(C(=O)N/C(=C\c2ccc(-c3ccc([N+](=O)[O-])cc3)o2)C(=O)NC2CCS(=O)(=O)C2)cc1 (centres undefined),9%,5%,-7%[46.1 µM],?,?,6.3µM*
CCc1ccc2oc(-c3ccc(C)c(NC(=O)c4cc([N+](=O)[O-])ccc4N4CCOCC4)c3)nc2c1,-2%,.,.,?,.,?
Cc1ccc2nc(-c3cccc(NC(=O)CSc4ccc(Cl)cc4)c3)oc2c1,?,.,.,?,.,4%
CC1(C)NC(=O)N(CC(O)COC2CCCCC2)C1=O (centres undefined),5%,4%,0%[46.1 µM],-2%,26,-8%
COc1ccccc1C1CC(=O)Nc2cc3c(cc21)OCCO3 (centres undefined),-3%,-6%,29%[46.1 µM],-10%,-101*,-6%
CCC(C)NC(=O)C1CCCN1S(=O)(=O)c1ccc(Cl)cc1 (centres undefined),-5%,-3%,-7%,0%,-119*,-3%
COc1ccc(Nc2cc(C(=O)NCCCN(C)C3CCCCC3)c3ccccc3n2)c(OC)c1,4%,.,.,?,.,?
CCC(C(=O)NC(C)CCc1ccccc1)n1nc(C)n2c(cc3occc32)c1=O (centres undefined),0%,?,?,-4%,?,-10%
CCC(Cn1nnc2ccccc2c1=O)NC(=O)Nc1ccc(C)cc1C (centres undefined),-4%,.,.,0%,.,1%
COc1ccc2c(c1)CCc1c(C(=O)Nc3ccccc3C(F)(F)F)noc1-2,-6%,.,.,-9%,.,-16%
CCc1cc(-c2[nH]ncc2-c2ccc3c(c2)OCO3)c(O)cc1O,?,?,-10%[46.1 µM],14µM*[quencher],16,?
CC(=O)N(/N=C1\Sc2ccccc2C1=O)c1ccc(C)cc1C,5%,5%,-14%[46.1 µM],-21%,11,?
O=C(Nc1ccc2c(c1)OCCO2)N1CCOCC1,-12%,-2%,13%,-5%,.,1%
COc1ccc(NC(=O)CSC2=Nc3ccccc3C3=NC(CCC(=O)NCc4ccc(F)cc4)C(=O)N23)cc1Cl (centres undefined),1%,.,.,?,.,-7%
COc1ccc(CCNC(=O)Cn2c(=O)c3cccn3c3ccccc32)cc1OC,14µM*,.,.,?,.,-6%
O=C(N/N=C/c1c[nH]c2ccccc12)C1CC1c1ccccc1 (centres undefined),4%,-8%,-6%[46.1 µM],14µM*[quencher],?,?
SMILES,Tau FP inhib,KDM4E inh,NPSR antag,Tau fluor cs,PNC inhibitor,Tau ThT inhib
Cc1cc(C)cc(-n2c(C)nc3cc(C(=O)NCc4ccc(F)cc4)ccc32)c1,7%,.,.,2%,.,1%
O=C(NN1C(=O)/C(=C/C=C/c2ccccc2)SC1=S)c1ccncc1,-11%,-23%,-39%,?,.,11µM*
O=C(O)/C=C/C(=O)Nc1ccccc1-c1ccccc1,3%,1%,2%[46.1 µM],5%,-109*,10%
CCOC(=O)CNC(=O)CSc1nc2cccnc2n1Cc1ccccc1,1%,-13%,10%[46.1 µM],-19%,-80*,-7%
Cc1ccccc1-c1ccnc2[nH]n(-c3ccccc3)c(=O)c12,-5%,.,.,-22%,.,?
C/C(N)=C(/C#N)C(=O)COC(=O)c1cc(-c2cccc3ccccc23)nc2ccccc12,11µM*,?,-40%,?,-2,-3%
CC(=O)Nc1ccc(N=Nc2ccccc2)cc1,0%,6%,-3%,-6%,-19,13µM*
CCCN1C(=O)/C(=C\C=C2/C=CN(CC)c3ccccc32)SC1=S,16%,-6%,2µM*,-7%,-30,-9%
CCOC(=O)c1cnc(SC2CCc3ccccc3C2=O)nc1N (centres undefined),?,-6%,-7%[46.1 µM],?,-23,28µM*
COc1ccc(/C=N/c2c(-c3ccco3)nc3ccccn23)cc1OC,?,?,-22%[46.1 µM],22µM*[quencher],50,22µM*
CN(C)/C=C/c1oc2ccc(O)cc2c1[N+](=O)[O-],5%,-2%,-46%,-13%,.,11µM*
N#C/C(=C/c1cccs1)c1nc2ccccc2[nH]1,-5%,-28%,-32%,-4%,?,-14%
CCOC(=O)N1CCC(NC(=O)c2ccc3c(c2)N(Cc2ccc(Cl)cc2)C(=O)c2ccccc2S3=O)CC1 (centres undefined),0%,.,.,-10%,.,-2%
Cc1ccsc1/C=N/NC(=O)CO,0%,3%,-1%,8%,.,7%
N#CC(=C(/N)Sc1ccccc1N)/C(C#N)=C(\N)Sc1ccccc1N,.,.,.,18µM*[quencher],.,14µM*
Nc1ccc(C(=O)Nc2ccco2)cc1,1%,-1%,-14%[46.1 µM],-7%,-100*,-13%
Nc1ncnc(Nc2ccc(F)cc2)n1,-4%,0%,14%,0%,-91*,-3%
Cc1cc(OCC(=O)N2CCC(c3nc4ccccc4s3)CC2)ccc1Cl,8%,.,.,-9%,.,-15%
